# In all, about 69,000 compounds went through this assay and about 950 (1.4%) showed an effect of 50% or more. The list comes from a sample in which strong results are over-represented; it also holds similar structures and randomly drawn compounds.
# Tested on: Mycobacterium tuberculosis
# Test: Cornell M. t heat shock assay; further: in the data most compounds retested in dose-response had high values
# Type: functional, organism-based
# Design: dose or concentration left out as unconfirmed
row,SMILES,Percent Effect [%]
1,CCc1ocnc1C(=O)N1CCOC(CCCC(C)C)C1 (centres undefined),2.233
2,CN(C)C(=O)N1CCC2(CCCN(Cc3cnn(C)c3)C2)C1.O=C(O)C(F)(F)F (centres undefined),-9.776
3,Cc1csc(CN2CC[C@H]3C[C@H](c4nc(C)no4)O[C@@H]3C2)n1.O=C(O)C(F)(F)F,-42.3
4,COc1cccc(-c2cccc(-c3ccn(CC4COCCO4)n3)c2)n1 (centres undefined),-12.43
5,CCC(=O)N1CCC2(CC1)COCCN2Cc1ccc(F)cc1.O=C(O)C(F)(F)F,-30.34
6,Cn1ccc(C(=O)N2CCC[C@]3(C[C@@H](OCc4ccccn4)CO3)C2)n1.O=C(O)C(F)(F)F,-3.608
7,Cc1ccc(CN2C[C@@H]3COC[C@H](NS(C)(=O)=O)[C@@H]3C2)s1.O=C(O)C(F)(F)F,-17.68
8,COCCN1CC[C@H]2OCC[C@@H](C(=O)N3CCCO3)[C@H]2C1.O=C(O)C(F)(F)F,-19.22
9,Cc1oc(-c2ccccc2)nc1C(=O)NC1=NCCS1,105.4
10,CC(CN1CCOCC1)OC(=O)c1ccccc1I.Cl (centres undefined),-19.16
11,Cc1nc(Nc2nccs2)cc(C2CCCN2C2CCOCC2)n1 (centres undefined),-17.35
12,Cc1cc2cc(C(=O)N3CC[C@H](O)[C@]4(CCCO4)C3)ccc2o1,-15.2
13,NCC1CN(c2nc(-c3ccccc3)nc3c2CCNCC3)CCO1 (centres undefined),43.48
14,O=C(NCc1ccccn1)[C@@H]1COC[C@H]2CN(C3CCOCC3)C[C@H]21.O=C(O)C(F)(F)F.O=C(O)C(F)(F)F,0.9957
15,CSCC(=O)Nc1nccn1Cc1ccc(Br)cc1,103.2
16,CCN(CC)C(=O)CCCNC(=O)c1csc(NC2CC2)n1,-1.337
17,C1CC(CN2C[C@H]3CC[C@@H]2CN(Cc2nnc(C4CC4)o2)C3)C1,16.6
18,Cn1ncc(Cl)c1C(=O)N1CCC(c2nnsc2S(C)(=O)=O)CC1,-21.53
19,Cc1cc(N(C)C)nc(C2CCCNC2)n1.Cl (centres undefined),-4.07
20,COc1ccccc1C(C)N(C)Cc1nc2c(cnn2C)c(=O)[nH]1 (centres undefined),82.45
21,CC(C)C(=O)N1CCN(Cc2ccccn2)CC2(CC(=O)N(C)C2)C1.O=C(O)C(F)(F)F.O=C(O)C(F)(F)F (centres undefined),-3.72
22,COc1ccc(C)cc1CNC(=O)C1=NN(c2ccccc2)C(=O)CN1,30.82
23,CC(C)(C)c1cc(NC(=O)CN2CCCCC2Cn2cncn2)on1 (centres undefined),-1.6

row,SMILES,Percent Effect [%]
1,CCc1nnc(CN(C)Cc2cccc(C(=O)Nc3ccnn3C)c2)o1,2.892
2,Cl.Cl.Cn1cc(C(=O)NCc2cncc3c2CCNC3)cn1,-18.1
3,O=C(O)C(F)(F)F.c1ccc(CN2CCc3ncnc(C4CC4)c3CC2)cc1,-16.81
4,CCN(CC)S(=O)(=O)CC(=O)N1CCc2ccc(F)cc21,-19.64
5,COC1CN(C(=O)CC(C)(C)C)CCC(=O)N(C)c2ccccc21 (centres undefined),48.93
6,CN(C)S(=O)(=O)c1ccc(-c2nc(C#N)c(NC3CC3)o2)o1,78.01
7,Cc1cc(C)n(C2CN(Cc3nc4cc(Cl)ccc4n3C)C2)n1,97.92
8,CC(=O)Nc1nccn1Cc1ccccc1Cl,63.7
9,CCc1cc(CN2C[C@H]3CC[C@@H]2CN(C2Cc4ccccc4C2)C3)on1,30.93
10,c1ccc(CN(Cc2cccc3cnccc23)CC2CCCO2)nc1 (centres undefined),13.24
11,Cn1cccc1CN1CCc2c(nc(-c3ccccn3)[nH]c2=O)C1,73.71
12,COc1cccc(-c2nc(CNCc3cccnc3)cs2)c1,-18.41
13,CCc1nc(NCc2ccccn2)c2c(n1)c(C)nn2C,-15.98
14,O=C(O)C(F)(F)F.O=C(O)C(F)(F)F.c1csc(CN2CCC3(CC2)CCN(CC2CC2)CC3)n1,-18.7
15,CC(C)NC(=O)N1CC[C@H]2[C@H]1CCN2c1ncccn1.O=C(O)C(F)(F)F,-6.623
16,Cc1ccc2nc(C3CCCN3Cc3scnc3C)[nH]c2c1 (centres undefined),1.494
17,CC(Sc1nncn1C)C(=O)NCCCOc1ccc(F)cc1 (centres undefined),9.016
18,CCCNC(=O)CCC(=O)N1CCC(c2noc3cc(F)ccc23)CC1,9.612
19,CN(Cc1noc(C2CC2)n1)C1CCN(Cc2ccc(F)c(F)c2)C1 (centres undefined),-5.311
20,Oc1ccccc1N1CCN(c2ncnc3sc4c(c23)CCNC4)CC1,-21.81
21,COc1cc(-c2ccc(F)c3c2OC(CN)C3)cc(OC)c1OC (centres undefined),-5.435
22,CN1CCc2nc(C3CCCCN3Cc3ccccc3Cl)ncc2C1 (centres undefined),-4.117
23,CO[C@@H]1CCN(Cc2cccs2)[C@@H]2CN(Cc3ccncc3)C[C@@H]21.O=C(O)C(F)(F)F.O=C(O)C(F)(F)F.O=C(O)C(F)(F)F,42.16

row,SMILES,Percent Effect [%]
1,Cc1ccc(CN2CCC[C@@H]3CN(C(=O)c4ccco4)C[C@@H]32)s1.O=C(O)C(F)(F)F,-26.86
2,O=C(CCc1ccccc1)C1CCCN(Cc2cncn2C2CC2)C1 (centres undefined),5.776
3,CCCOC1CCCN(c2ccnc(C(=O)NCc3ccco3)c2)C1 (centres undefined),56.57
4,Cc1cnn(CC2CCCCN2Cc2nc(N)c3ccccc3n2)c1 (centres undefined),92.62
5,Cc1nc(NC2CCCC2)cc(C2CCN2C(=O)c2ccccn2)n1 (centres undefined),-9.873
6,COc1cc(C)cc(C(C(=O)O)N(C)Cc2ccon2)c1OC (centres undefined),14.77
7,Cc1ccc2c(c1)OCCCC2NCc1nnc2n1CCCCC2 (centres undefined),-7.759
8,O=C(NCCc1c[nH]c2ccccc12)C1CCC(Cn2cnnn2)CC1 (centres undefined),2.28
9,Cc1cc(N(C)C)nc(C2CCNC2)n1.Cl.Cl (centres undefined),-43.84
10,COCCNC(=O)C[C@@H]1COC[C@H]2CN(CC3CCOCC3)C[C@@H]12.O=C(O)C(F)(F)F,-14.59
11,Cc1nc(N)cc(N2CCCC(COc3cccc(F)c3)C2)n1 (centres undefined),95.51
12,O=C(O)C(F)(F)F.c1cnc(N2CCC3(CC2)CN(CC2CC2)c2ccccc23)nc1,54.56
13,Cc1cc(-c2cnc(NCc3cccnc3)nc2C(C)(C)C)on1,31.35
14,CC(=O)N1CC(=O)N(c2cnn(C)c2)CC12CCN(Cc1cccs1)C2.O=C(O)C(F)(F)F (centres undefined),-1.108
15,Cc1ccc(CN(C(=O)NCCNC(=O)c2cccnc2)C(C)C)o1,-12.97
16,CN1C(=O)CC(c2ccccc2)C12CCN(CC1CC1)CC2.O=C(O)C(F)(F)F (centres undefined),1.497
17,CCCC1CCCN(Cc2csc(-c3ncccn3)n2)CC1 (centres undefined),31.96
18,CCn1ncc(-c2cc(C(F)(F)F)nc(N3CCC(N)CC3)n2)c1C,23.29
19,CCc1ccc2c(C3CN(C(C)=O)C3)ncn2c1,-5.457
20,Cc1nc(CN2C(=O)C[C@@H]3[C@@H]2CCN3CC2CCOCC2)cs1.O=C(O)C(F)(F)F,-14.82
21,O=C(O)C(F)(F)F.c1csc(NCc2n[nH]c3c2CCN(CC2CC2)C3)n1,-23.28
22,NC[C@H]1CC[C@H](C(NC(=O)c2ccccc2)c2ccccn2)CC1 (some centres undefined),15.73
23,CC(c1ccc(F)cc1)N1CCN(Cc2nccn2C)CC1 (centres undefined),-10.33

row,SMILES,Percent Effect [%]
1,Cl.NC1CCc2nc(-c3cccnc3)nc(Nc3ccc(F)cc3)c2C1 (centres undefined),99.91
2,CC(C)Nc1cc(N2CCC(n3cc(C4CC4)nn3)CC2)ncn1,-24.54
3,COC(=O)CCC(=O)N1CCCC2(CCCN2Cc2cccc(F)c2)C1.O=C(O)C(F)(F)F (centres undefined),3.912
4,O=C(NCCNc1ncccn1)C1CCN(C(=O)NC2CC2)CC1,12.93
5,c1cnn(CCNCCCOc2ccc3c(c2)OCO3)c1,0.6427
6,O=C1CCNc2ncc(-c3ccccc3Cl)cc2CN1C1CC1,39.75
7,Clc1ccc(COCC2CCN(Cc3ccccn3)CC2)cc1.O=C(O)C(=O)O,53.14
8,Cc1cccc(CN2CCCn3c(nnc3Cn3cccn3)C2)n1.O=C(O)C(F)(F)F,-30.89
9,O=C(O)C(F)(F)F.O=C(O)C(F)(F)F.O=C(c1ccnnc1)N1C[C@@H]2OCCN(CCN3CCCC3)[C@@H]2C1,-5.03
10,CCN(CC)C1CCN(C(=O)c2cc3cc(C)cc(C)c3nc2C)CC1.Cl,6.865
11,COCC(C)NCc1nc(-c2ccc(C)cc2)c(-c2ccccn2)[nH]1 (centres undefined),76.34
12,COc1ccccc1C(=O)N1CC(=O)N(CC2CC2)CC(O)C1 (centres undefined),43.16
13,CCC1CN(C(=O)c2cccc(O)c2)CCC(=O)N1Cc1ccccc1 (centres undefined),3.275
14,Cc1ccc(CN2CCC[C@]3(C(=O)O)CN(C)C[C@@H]3C2)s1.O=C(O)C(F)(F)F.O=C(O)C(F)(F)F,10.8
15,Cl.Cl.Clc1cccc(C[C@@H]2NCCC[C@@H]2Nc2ccccc2)c1,104.8
16,CN(C)C(=O)CCCNc1ncc2c(n1)CCN2c1ccccc1,14.48
17,OC1(c2ccccc2F)CCN(Cc2ccccc2N2CCCC2)CC1,-5.486
18,CCn1cc(NC(=O)c2cccc(CN3C[C@@H](C)O[C@@H](C)C3)c2)nn1,87.48
19,Nc1nc(CN2CCCC2Cn2cncn2)nc2ccccc12 (centres undefined),-4.506
20,CCOC(=O)N1CC2(CCNCC2)c2cc(Cl)ccc21.Cl,-1.259
